The source of these data is PubChem BioAssay (NCI).

The panel holds about 83,000 compounds, 20% with a hit somewhere; the sample as a whole holds those more often.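 Method: cells in 96-well plates; compound added at one concentration; 48 h incubation; percent growth measured; values under 10 scored active.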 A number with no mark means an inactive call. Active and inactive are the calls of the source.

Test systems include HCT-15 colon; HT29 colon; SNB-75 CNS; SNB-19 CNS; U251 CNS; PC-3 prostate; SK-MEL-5 melanoma; UACC-62 melanoma; LOX IMVI melanoma; SK-MEL-28 melanoma.
Common to all, as to assay: NCI-60 one-dose screen, 48 h (100 = growth as untreated, 0 = no growth, -100 = all killed)
Conditions in all cases: 10 µM unless noted

Consider `COc1ccc(-c2nnc(COc3ccc(NS(=O)(=O)c4ccc(OC)cc4)cc3F)o2)cc1`, for which the growth with HCT-15 colon is 85.1%; in the test with HT29 colon, 91.1%; with SNB-75 CNS it was 77.4%; in the test on SNB-19 CNS, 84%; in the test on U251 CNS it was 82.2%; with PC-3 prostate it was 56.3%. Moreover, the growth with SK-MEL-5 melanoma is 43.9%; in the test with UACC-62 melanoma it was 64.8%; in the test on LOX IMVI melanoma it was 86.3%; with SK-MEL-28 melanoma it was 97%.

For `CCN(CC)CCCC(C)N=c1cc(Nc2cc(=NC(C)CCCN(CC)CC)c3cc(OC)ccc3o2)oc2ccc(OC)cc12` (stereo not given), the growth in the test with HCT-15 colon was -16.7% (active); in the test on HT29 colon, -42% (active); in the test on SNB-75 CNS, -90.8% (active); in the test with SNB-19 CNS, 2.11% (active); in the test on U251 CNS, -57.6% (active); with PC-3 prostate, -26.4% (active). Further, the growth with SK-MEL-5 melanoma was -97.8% (active); in the test on UACC-62 melanoma, -72.5% (active); with LOX IMVI melanoma it was -77.7% (active); in the test on SK-MEL-28 melanoma it was -94.6% (active).

Take `COc1ccc(C2CC(=O)Nc3c2c(C)nn3-c2nc3ccccc3[nH]2)cc1OC` (stereo not given): the growth in the test on HCT-15 colon is 85.9%; in the test on HT29 colon, 95.3%; in the test on SNB-75 CNS, 50.9%; in the test on SNB-19 CNS it was 84.9%; with U251 CNS, 84.4%; with PC-3 prostate, 75.4%. Moreover, the growth is 71.2% in the test on SK-MEL-5 melanoma, 68.8% with UACC-62 melanoma, 44.2% in the test with LOX IMVI melanoma and 88.1% in the test with SK-MEL-28 melanoma.

As for `COc1cc(Cn2c(SCCC(=O)Nc3ccc(F)cc3)nc3ccccc3c2=O)cc(OC)c1OC`, the growth with HCT-15 colon is 79%; in the test with HT29 colon, 86.9%; in the test with SNB-75 CNS, 80.3%; in the test with SNB-19 CNS it was 80.4%; in the test with U251 CNS, 95.2%; in the test on PC-3 prostate it was 75.8%. The growth was 85% in the test on SK-MEL-5 melanoma, 76.4% with UACC-62 melanoma, 90.9% in the test on LOX IMVI melanoma and 99.8% with SK-MEL-28 melanoma.

Take `NC(=O)c1c(NC(=O)c2ccc(OCC3CCCO3)cc2)sc2c1CCCC2` (stereo not given): the growth with HCT-15 colon was 101%; with HT29 colon, 105%; in the test on SNB-75 CNS it was 135%; in the test with SNB-19 CNS, 106%; in the test on U251 CNS it was 95.2%; in the test on PC-3 prostate, 74.4%. The growth in the test on SK-MEL-5 melanoma was 78.2%; in the test on UACC-62 melanoma, 85%; in the test with LOX IMVI melanoma, 105%; with SK-MEL-28 melanoma, 125%.

Regarding `Cc1oc2ncnc(Nc3ccccc3)c2c1C(=O)NCCO`, the growth in the test with HCT-15 colon was 98.1%; in the test on HT29 colon, 106%; in the test on SNB-75 CNS, 90.7%; with SNB-19 CNS it was 93.9%; in the test on U251 CNS, 102%; in the test with PC-3 prostate it was 107%. For the same molecule, the growth with SK-MEL-5 melanoma was 97.5%; in the test with UACC-62 melanoma, 86.2%; with LOX IMVI melanoma it was 95.4%; with SK-MEL-28 melanoma it was 98.9%.

Take `N=C(N)c1ccc(-c2ccc(-c3ccc(Cl)cc3)o2)nc1`: the growth was -75.1% (active) in the test on HCT-15 colon; -92.9% (active) in the test on HT29 colon; -97.8% (active) in the test on SNB-75 CNS; -87.2% (active) in the test with SNB-19 CNS; -98.1% (active) in the test on U251 CNS; -90% (active) in the test on PC-3 prostate. The growth with SK-MEL-5 melanoma is -98.8% (active); in the test on UACC-62 melanoma, -96.8% (active); with LOX IMVI melanoma it was -90.4% (active); in the test with SK-MEL-28 melanoma, -94.2% (active).

As to `CNC(C)=O`, the growth is 105% with HCT-15 colon; 94.8% with HT29 colon; 104% in the test on SNB-75 CNS; 104% in the test on SNB-19 CNS; 93.4% in the test on U251 CNS; 96.6% with PC-3 prostate. The growth in the test on SK-MEL-5 melanoma is 102%; with UACC-62 melanoma it was 105%; with LOX IMVI melanoma, 95%; in the test with SK-MEL-28 melanoma, 101%.

In the case of `CN1CCN(c2ccc3cc(-c4nc5ccccc5[nH]4)c(=O)oc3c2)CC1`, the growth is 91% with HCT-15 colon; 108% in the test on HT29 colon; 91.8% in the test on SNB-75 CNS; 118% with SNB-19 CNS; 99.3% in the test on U251 CNS; 83.2% in the test with PC-3 prostate. Further, the growth is 74.6% with SK-MEL-5 melanoma, 81.6% in the test on UACC-62 melanoma, 87.2% with LOX IMVI melanoma and 94.9% in the test with SK-MEL-28 melanoma.

Turning to `CCCCCCCCCCCCOB(OCCCCCCCCCCCC)OCCCCCCCCCCCC`, the growth was 105% in the test on HCT-15 colon; 105% with HT29 colon; 118% in the test on SNB-75 CNS; 106% with SNB-19 CNS; 94.4% with U251 CNS; 98.5% with PC-3 prostate. Also, the growth in the test with SK-MEL-5 melanoma is 102%; in the test with UACC-62 melanoma, 104%; with LOX IMVI melanoma it was 89.7%; with SK-MEL-28 melanoma, 108%.

Turning to `COc1ccc(S(=O)(=O)N2CCN(c3cc4c(cc3F)c(=O)c(C(=O)O)cn4C3CC3)CC2)c(OC)c1`, the growth was 97.2% in the test on HCT-15 colon; 113% in the test on HT29 colon; 85.7% in the test with SNB-75 CNS; 89.5% in the test on SNB-19 CNS; 102% in the test on U251 CNS; 99.1% in the test on PC-3 prostate. In addition, the growth with SK-MEL-5 melanoma was 82.6%; in the test on UACC-62 melanoma, 84.4%; in the test on LOX IMVI melanoma it was 61.7%; with SK-MEL-28 melanoma, 101%.

`COc1cc(C(=O)CCCl)ccc1O`: the growth was 95.2% in the test on HCT-15 colon; 112% in the test on HT29 colon; 85.8% in the test on SNB-75 CNS; 101% in the test with SNB-19 CNS; 103% in the test with U251 CNS; 95% with PC-3 prostate. The growth in the test with SK-MEL-5 melanoma is 103%; in the test on UACC-62 melanoma, 97.4%; in the test on LOX IMVI melanoma, 90.5%; in the test on SK-MEL-28 melanoma it was 107%.

With `CCN1C(=O)N(CC)C2C1NN=c1s/c(=C\c3cccc(F)c3)c(=O)n12` (stereo not given), the growth in the test with HCT-15 colon was 15.7%; in the test on HT29 colon, 10.4%; in the test on SNB-75 CNS, 6.61% (active); in the test with SNB-19 CNS, 34.6%; in the test on U251 CNS, 29.4%; with PC-3 prostate, 24.7%. Further, the growth in the test with SK-MEL-5 melanoma is -30.7% (active); in the test with UACC-62 melanoma it was 33.3%; with LOX IMVI melanoma, 24.4%; in the test on SK-MEL-28 melanoma, 57.8%.

For `O=C1c2ccccc2C(=O)c2c(N=Nc3sc(=O)[nH]c3S)cccc21`, the growth with HCT-15 colon was 94%; in the test on HT29 colon it was 82.9%; in the test on SNB-75 CNS, 112%; in the test with SNB-19 CNS, 93.4%; in the test with U251 CNS it was 91.6%; with PC-3 prostate, 89.9%. The growth was 93.4% in the test with SK-MEL-5 melanoma, 88.8% in the test with UACC-62 melanoma, 84.9% in the test on LOX IMVI melanoma and 110% with SK-MEL-28 melanoma.
